# Reference: PubChem BioAssay (NCI)
# This is part of a sample that, as a whole, favours compounds with a hit. Of some 83,000 tested, about 20% had one in any assay.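 A percent growth of 40 corresponds to 60% growth inhibition; 0 means no net growth; -100 means all cells died. Active threshold: below 10.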 A number with no mark means an inactive call. The source made the active and inactive calls.
# Test system: NCI-H322M lung
# Test: NCI-60 one-dose screen, 48 h (100 = growth as untreated, 0 = no growth, -100 = all killed)
# Details: 10 µM unless noted
row,SMILES,growth
1,CN1CCN(CCCOc2ccc3nc(Nc4ccc(F)c(F)c4)ccc3c2)CC1,68%
2,CC(CN1CCCCC1)C(=O)c1ccccc1 (centres undefined),102%
3,Cc1cc(/C=C\c2ccc3ccccc3[n+]2C)c(O)c2ncccc12,8.71% (active)
4,COc1ccc2cc(-c3cc(OC)c(OC)c(OC)c3)c(=O)oc2c1,103%
5,Cc1ccc(C2SCC(=O)N2Cc2ccccc2)cc1 (centres undefined),95.6%
6,Cc1ccc(S(=O)(=O)Oc2cc(OS(=O)(=O)c3ccc(C)cc3)cc(OS(=O)(=O)c3ccc(C)cc3)c2)cc1,140%
7,CS(=O)c1cccc(-c2ccc3nc(N)n(-c4ccc(C(F)(F)F)cc4)c(=O)c3c2)c1 (centres undefined),103%
8,Clc1ccc(-c2c3ccc(=[N+]4CCCCC4)cc-3oc3cc(N4CCCCC4)ccc23)cc1,-88.4% (active)
9,O=C1Nc2ccccc2/C1=C/c1cn(C(=O)c2c(Cl)cccc2Cl)c2ccccc12,90.4%
10,CC1CC(C(C)(C)C)C(=O)C(C(C)(C)C)C1 (centres undefined),107%
11,COc1ccc(-c2nc(SCCC(C)C)nc(N/N=C\c3ccccc3O)c2C#N)cc1,82.7%
12,O=C1CCc2c(sc3[nH]c(=S)n(-c4ccc(OC(F)(F)F)cc4)c(=O)c23)C1,90.5%
13,CC(C)CC(NC(=O)CN(Cc1ccccc1)S(C)(=O)=O)C(=O)O (centres undefined),93.8%
14,COc1cc(N=Nc2ccc(N)cc2)c(OC)cc1N=Nc1ccccc1.[Cl][Zn][Cl],78.2%
15,CCC1(C2CCCC2)NC(=O)NC1=O (centres undefined),106%
16,Cc1ccc(C(=O)C2=C(O)C(=O)N(Cc3cccnc3)C2c2ccccc2F)o1 (centres undefined),108%
17,COc1cccc(-c2nc3sccn3c2/C=C/C(=O)c2ccc(C(F)(F)F)cc2)c1,87.5%
18,COc1ccc2c(c1)C(=O)/C(=C/c1ccc(OCC(=O)Nc3nccs3)cc1)O2,127%
19,CC/C=C/C/C=C/C/C=C/C/C=C/C/C=C/C/C=C/CCC(=O)Nc1ccn([C@@H]2O[C@H](CO)[C@@H](O)C2(F)F)c(=O)n1,51.9%
20,NC(=N\N=C/c1ccccc1[N+](=O)[O-])/C(N)=N\N=C/c1ccccc1[N+](=O)[O-],146%
21,O=C(Cc1ccc(F)c(F)c1)Nc1cc(C2(C(F)(F)F)CC2)nn1Cc1ccccc1,13.4%
22,O=C(/C=C/c1ccc(Cl)nc1)c1ccc(Cl)cc1Cl,99.8%
23,O=C(Nc1ccccc1Cl)Oc1ccc(-c2ccccc2)cc1,114%
24,CN(c1ccccc1)c1ccc2c(c1)OCCC21CC1Nc1cnccc1C(=O)O (centres undefined),87.5%
